Compounds with a hit are over-represented: about 4.7% of the library has one in this group of screens.
Mtb FBA inh: inhibitors of M. tuberculosis fructose-bisphosphate aldolase. P9WQA3. purified M. tuberculosis FBA, fluorescence read-out. inhibition, % at 1 µM. hit rate 2.3% among 360,000. AID 588726; in the data active means inhibition above about 27%;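 further: 0% = vehicle and 100% = reference inhibitor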
RecA intein inh: Mtb RecA intein splicing inhibition | hit rate 0.75% among 290,000 | inhibition, % (concentration not given with the values) | cell-free RecA intein splicing, fluorescence; in the data active means inhibition above about 30%;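 further: 0% = vehicle wells and 100% = reference inhibitor control wells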
SARS 3CLpro inh-1: SARS-CoV 3CLpro protease inhibition; recombinant SARS-CoV 3CLpro, quenched FRET peptide cleavage; inhibition, % at 6 µM; hit rate 0.14% among 290,000; AID 1706; in the data active means inhibition above about 12%
VHR inh abs: blocks human VHR1 dual specificity phosphatase; P51452; recombinant VHR phosphatase, pNPP absorbance; inhibition, % at 13.3 µM; hit rate 0.52% among 290,000; AID 1654; in the data active means inhibition above about 50%
CCHF vOTU inh: CCHFV vOTU protease inhibition | Pep-AMC fluorescence | hit rate 0.55% among 370,000 | AID 651958 | inhibition, % at 11.5 µM; further: 0% = vehicle wells with enzyme and 100% = no enzyme wells
GDH-TPI counter: counter-screen for M. tuberculosis FBA inhibitors: GDH-TPI coupled enzymes; AID 588335; hit rate 1.2% among 360,000; GDH-TPI coupled enzyme counterscreen, NADH absorbance; inhibition, % at 4.8 µM;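 further: 0% = DMSO wells and 100% = wells lacking the enzyme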
SARS 3CLpro inh-2: confirmation of SARS coronavirus 3C-like protease inhibitors; shares compounds with SARS 3CLpro inh-1; QFRET protease activity assay, 3CLpro; inhibition, % at 6 µM; hit rate 36% among 380; AID 1879; in the data active means inhibition above about 13%
Starred values were filed as active, the others as inactive; · = not tested or not shown. Unless noted, no stated cut-off is given here; in the data, active means inhibition above about 30%; inactive means the rest.

SMILES	Mtb FBA inh	RecA intein inh	SARS 3CLpro inh-1	VHR inh abs	CCHF vOTU inh	GDH-TPI counter	SARS 3CLpro inh-2
COC(=O)c1sccc1NC(=S)N1C(C)CCCC1C (stereo unspecified)	2	1	1	51*	7	5	·
CCN(CC)C(=O)[C@H]1C[C@H](CC(=O)NC(C)(C)C)C(=O)N2CCc3c([nH]c4cc(CCC(=O)N(C)C)ccc34)[C@]12C	-1	·	·	·	15	-3	·
COc1cc(/C=N\NC(=O)Cn2nnc3ccccc32)cc(OC)c1OC	2	0	37*	12	11	8	57*
N#CC1=C(N)SC(N)=C(C#N)C1c1ccc(C(F)(F)F)cc1	·	-2	-5	-2	·	·	·
COc1ccccc1CCNC(=O)C(=O)NCC1OCCN1S(=O)(=O)c1ccc2c(c1)OCCO2 (stereo unspecified)	0	2	13*	-3	13	-6	-1
COc1ccc(-n2c(SCC(=O)Nc3ccc4cn[nH]c4c3)nnc2-c2ccccc2)cc1	·	·	·	·	9	·	·
CCOC(=O)c1oc2nc(CC(C)C)c3c(c2c1N)CCCC3	137*	·	13*	4	-43	0	3
Cc1cc2nc(-c3ccc(C#N)cc3)c(Cc3cccc(F)c3)n2c(C)c1Br	2	·	·	·	-2	·	·
CCc1ccc(-c2cc(C(=O)O)c3ccccc3n2)s1	152*	-12	1	-20	-225	38*	·
N#CCC(=O)N/N=C/c1cc([N+](=O)[O-])ccc1N1CCCC1	-11	6	-1	16	15	8	·
CN(Cc1ccc(F)cc1)S(=O)(=O)c1nnc(NC(=O)c2ccccc2Br)s1	1	2	13*	-22	24	10	2
CCOc1ccc(-c2nnc(NC(=O)COc3ccccc3F)o2)cc1	1	·	·	·	7	-5	·
COc1ccccc1C(=O)Nc1nc2ccccc2s1	0	-6	13*	12	15	0	0
CCCNC(=O)N(C)C[C@@H]1Oc2cc(Br)ccc2S(=O)(=O)N([C@@H](C)CO)C[C@H]1C	2	·	·	·	-5	-11	·
Cc1cc(=O)oc2cc(OC(=O)c3ccco3)ccc12	194*	10	29*	-14	-356	-3	70*
Cc1ccc2cc(C#N)c(NCCNC(=S)NCCCN(C)C)nc2c1C	15	-25	-7	30	-6	3	·
O=[N+]([O-])c1ccccc1/C=C/C=N/n1c(-c2ccco2)n[nH]c1=S	0	-3	15*	15	17	13	4
C[C@H]1CN([C@@H](C)CO)C(=O)CCCn2cc(nn2)CO[C@@H]1CN(C)C(=O)Nc1ccc(N2CCN(C)CC2)cc1	5	·	·	·	-1	3	·
CN(C)S(=O)(=O)c1cccc(NC(=O)CSc2cccc3cccnc23)c1	18	11	17*	1	3	-2	35*
CCN(c1ccccc1)S(=O)(=O)c1nnc(NC(=O)c2ccccc2OC)s1	6	-1	13*	10	-4	3	6
CSc1ccc(CNCc2ccc3c(c2)OCO3)cc1	2	0	4	55*	-10	2	·
O=C1CSC(c2ccc([N+](=O)[O-])cc2)N1Cc1ccccc1 (stereo unspecified)	-1	4	-2	35	-3	6	·
CCC1CCC(N2CCN(c3ccc([N+](=O)[O-])cc3)CC2)CC1 (stereo unspecified)	-2	1	13*	-7	10	8	0
CCOC(=O)CCCSc1nnc(CCCCCN2C(=O)c3cccc4cccc(c34)C2=O)o1	5	1	-1	23	15	10	·
CCN(C(=O)COC(=O)/C(C#N)=C/c1cc(C)n(CCOC)c1C)c1c(N)n(Cc2ccccc2)c(=O)[nH]c1=O	5	·	·	·	19	37*	·
O=C(O)CSCC(=O)N(Cc1ccccc1)c1nc(-c2ccccc2)c(-c2ccccc2)s1	-5	-1	12*	17	16	3	5
Clc1ccccc1Nc1nc(-c2cccnc2)cs1	4	2	14*	-14	1	4	11
Cc1ccc(NC(CNS(=O)(=O)c2ccc(Cl)cc2)c2ccccc2)cc1 (stereo unspecified)	-5	·	13*	21	10	-1	8
